molecular target: Fibroblast growth factor 2 (Homo sapiens) (UniProt P09038); assay: FGF2 binders on small-molecule microarrays, primary screen, biochemical, small-molecule microarray, 635/667 nm fluorescence (AID 1133); conditions: small-molecule microarray binding, FGF2, fluorescence 635/667; higher = more signal
Sequence (P09038 whole entry, looked up): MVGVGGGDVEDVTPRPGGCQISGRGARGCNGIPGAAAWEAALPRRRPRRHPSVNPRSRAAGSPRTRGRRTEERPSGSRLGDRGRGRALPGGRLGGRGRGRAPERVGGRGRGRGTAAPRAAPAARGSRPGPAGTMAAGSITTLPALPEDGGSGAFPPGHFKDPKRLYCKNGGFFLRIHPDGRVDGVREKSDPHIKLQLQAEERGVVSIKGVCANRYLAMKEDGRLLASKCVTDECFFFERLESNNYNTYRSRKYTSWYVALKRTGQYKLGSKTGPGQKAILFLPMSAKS

First: CS(=O)(=O)CCOC(=O)C1=CC(c2ccc(CO)cc2)=CC(C2CC2)N(Cc2sc3ccccc3c2Cl)C=C1C(=O)OCCS(C)(=O)=O (stereo not drawn)
Second: COC(=O)[C@@]1(Cc2ccc(F)cc2)[C@H]2c3cc(C(=O)N(C)C)n(CCc4ccc(OC)c(Br)c4)c3C[C@H]2CN1C(=O)c1ccccc1
The composite z-score of the first is higher: 0.881 for the first, -0.433 for the second.

First: CCCCNC(=O)c1ccc(C#CC(C)(C)C)c(OC(C)=O)c1
Second: CC(C)[Si](C#CCCCC#N)(O[C@H](c1ccccc1)c1cn(Cc2ccccc2)nn1)C(C)C
The composite z-score of the first is lower: 0.553 for the first, 0.725 for the second.

Going from `O=C1C2C=CC(C(O)c3ccco3)N(Nc3ccccc3F)C2C(=O)N1c1ccccc1` (stereo not drawn) to `COc1cc(NN2C(C(O)c3ccco3)C=CC3C(=O)N(C)C(=O)C32)cc(OC)c1OC` (stereo not drawn), the composite z-score rises from -0.327 to 0.127.

For `COCCOC(=O)N1C(=O)[C@@]2(c3cc(C#CC4(O)CCCCCC4)ccc31)[C@H](C(=O)Nc1nc3ccccc3s1)[C@H]1C(=O)O[C@H](c3ccccc3)[C@H](c3ccccc3)N1[C@@H]2c1ccc(O)cc1`, the composite z-score was 1.06.

system: not listed separately; assay: mitochondrial membrane potential change in A549 cells, profiling panel, cell-based, JC-1 fluorescence, basal, 24 h, 100 nL (AID 1138); conditions: higher = more signal;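 also: A549 lung adenocarcinoma cells under basal conditions with no added stimulus; test concentration not given here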

Compared with `CCC#CCN(Cc1ccccc1Br)[C@H](/C=C/C1CC1)[C@@H](O)Cc1ccccc1`, `O[C@@H](Cc1ccccc1)[C@@H](/C=C/C1CC1)N(CC#Cc1ccccc1)Cc1ccccc1Br` is higher in z-score: -0.368 for the first, 0.163 for the second.

Going from `CCCCN1CC=CC23O[C@@H]4/C=C\CCCOC(=O)C4[C@H]2C(=O)N(CCO)[C@@H]3C1=O` (stereo partly drawn) to `NCCCCCNC(=O)[C@H]1C[C@H]2C(=O)N3CCC[C@H]3C(=O)N2[C@H]1c1cccc(OCCO)c1`, the z-score falls from -0.655 to -0.705.

Compared with `C=CCNC(=O)[C@@H]1[C@H]2C(=O)O[C@H](c3ccccc3)[C@H](c3ccccc3)N2[C@H](c2ccccc2OCCO)[C@@]12C(=O)N(C(=O)OCCOC)c1ccc(C#CC3(O)CCCCCC3)cc12`, `C=CCNC(=O)[C@H]1[C@@H]2C(=O)O[C@@H](c3ccccc3)[C@@H](c3ccccc3)N2[C@@H](c2ccccc2OCCO)[C@]12C(=O)N(C(=O)OCCOC)c1ccc(C#CC3(O)CCCCCC3)cc12` is higher in z-score: -1.2 for the first, -0.634 for the second.

Going from `O=C(C1N=C(c2ccc(OCCCO)cc2)N(c2ccccc2)O1)N1CCCCC1` (stereo not drawn) to `[N-]=[N+]=Nc1ccccc1C[C@]1(C(=O)NCCN2CCOCC2)COC(c2ccc(OCCCO)cc2)=N1`, the z-score rises from 0.924 to 2.08.

First: CN(C)CCCCCCNC(=O)[C@@H]1C[C@@H]2C(=O)N3CCC[C@H]3C(=O)N2[C@@H]1c1cccc(OCCO)c1
Second: CCOC(=O)C[C@H]1[C@H](OC(=O)Cc2ccc3c(c2)OCO3)[C@@H](NC(=O)C2CCCCC2)c2cc(OCCCO)ccc2N1C(=O)c1ccccc1
The z-score of the first is lower: -0.17 for the first, 1.76 for the second.

Compared with `COC(=O)[C@@]1(Cc2ccccc2)[C@H]2c3cc(C(=O)N(C)C)n(Cc4ccc(C)o4)c3C[C@H]2CN1C(=O)c1ccccc1`, `COC(=O)[C@@]1(Cc2ccc(F)cc2)[C@H]2c3cc(C(=O)N(C)C)n(CCc4ccc(OC)c(Br)c4)c3C[C@H]2CN1C(=O)c1ccccc1` is lower in z-score: -0.0901 for the first, -0.638 for the second.

Going from `COCC(=C=CC[C@H](O)c1ccc(OCCO)cc1)CCO` to `[N-]=[N+]=Nc1ccccc1C[C@]1(C(=O)NCC(O)CO)COC(c2ccc(OCCCO)cc2)=N1` (stereo partly drawn), the z-score rises from 0.63 to 2.

Going from `CCCC[C@@H]1C[C@H]1[C@@H](NC(=O)c1cccs1)c1ccccc1C(F)(F)F` to `CCCCC(CC)C(O)C1C=CC2C(=O)N(c3ccccc3)C(=O)C2N1Nc1ccc(C#N)cc1` (stereo not drawn), the z-score falls from 0.245 to -0.213.

Compared with `COc1cc(C(O)C2C=CC3C(=O)N(C)C(=O)C3N2Nc2ccccc2)cc(OC)c1OC` (stereo not drawn), `COc1cc(NN2C(C(O)c3ccco3)C=CC3C(=O)N(C)C(=O)C32)cc(OC)c1OC` (stereo not drawn) is higher in z-score: 0.29 for the first, 0.629 for the second.

Compared with `COc1ccc([Si](C)(C)[C@@H]2[C@@H](CC(=O)N3Cc4ccccc4C[C@H]3CO)O[C@]3(C(=O)N(Cc4ccc(N5C(=O)c6cccc7cccc5c67)cc4)c4ccccc43)[C@H]2C)cc1`, `COc1ccc([Si](C)(C)[C@H]2[C@H](CC(=O)N3Cc4ccccc4C[C@H]3CO)O[C@@]3(C(=O)N(Cc4ccc(N5CCOC5=O)cc4)c4ccccc43)[C@@H]2C)cc1` is lower in z-score: 1.2 for the first, 0.516 for the second.

Compared with `C=CCC(OC(C)=O)[C@@H]1[C@@H](N(Cc2ccc(-c3cccc(C(F)(F)F)c3)o2)C(=O)c2ccc(-c3ccccc3)cc2)c2cc(OCCCO)ccc2N1C(=O)Cc1ccc2ccccc2c1` (stereo partly drawn), `CCOC(=O)C[C@H]1[C@H](OC(=O)c2ccc(C(=O)c3ccccc3)cc2)[C@@H](NC(=O)c2ccc(-c3ccccc3)cc2)c2cc(OCCCO)ccc2N1C(=O)Cc1ccc(OC)cc1` is higher in z-score: 0.0819 for the first, 0.967 for the second.

Going from `COc1ccc([Si](C)(C)[C@@H]2[C@@H](CCO)O[C@]3(C(=O)N(Cc4cccc(NC(=O)[C@H](C)O)c4)c4ccccc43)[C@H]2C)cc1` to `CCOC(=O)C1=C[C@@H](c2ccccc2)N(S(=O)(=O)c2ccc(C)cc2)[C@H]1c1ccc(OC)cc1`, the z-score rises from -1.52 to 1.77.

First: CCCCC[C@H]1OC[C@@]23C=C(Br)[C@@H](CC12)[C@@]1(CO1)C3=O (stereo partly drawn)
Second: C=CCN1Cc2ccccc2[C@@H]2OC(c3ccc(OCCCO)cc3)=N[C@]2(CC=C)C1=O
The z-score of the first is lower: 0.617 for the first, 2.5 for the second.

Going from `Cc1ccc(NN2C(C(O)c3c(F)cccc3Cl)C=CC3C(=O)N(C4CCCCC4)C(=O)C32)cc1` (stereo not drawn) to `O=C1C2C=CC(C(O)c3ccco3)N(Nc3ccccc3F)C2C(=O)N1c1ccccc1` (stereo not drawn), the z-score falls from 1.19 to -0.537.

First: NC(=O)[C@H]1[C@@H]2C(=O)O[C@@H](c3ccccc3)[C@@H](c3ccccc3)N2[C@@H](c2ccc(OCCO)cc2)[C@]12C(=O)Nc1ccc(C#CCCO)cc12
Second: COCCOC(=O)N1C(=O)[C@@]2(c3cc(C#CC4(O)CCCCCC4)ccc31)[C@H](C(=O)Nc1nc3ccccc3s1)[C@H]1C(=O)O[C@H](c3ccccc3)[C@H](c3ccccc3)N1[C@@H]2c1ccc(O)cc1
The z-score of the first is higher: -0.262 for the first, -1.14 for the second.

First: CCC1=C2CN(Cc3ccccc3)[C@@H](C(=O)Cc3ccccc3)C2C=CCC1 (stereo partly drawn)
Second: CC(C)[Si](C#CCCCC#N)(O[C@H](c1ccccc1)c1cn(Cc2ccccc2)nn1)C(C)C
The z-score of the first is lower: -1.22 for the first, 0.408 for the second.

Going from `CCCC=C(CCC)[C@@H](NP(=O)(c1ccccc1)c1ccccc1)c1ccc(-c2ccccc2)cc1` to `CO[C@H]1O[C@H](CO)[C@@H](OC(=O)CCc2ccccc2)[C@@H]2OC(=O)[C@@H](Cc3ccccc3)C/C=C/C[C@H](Cc3ccccc3)C(=O)O[C@@H]12`, the z-score rises from -2.3 to 2.11.

First: CS(=O)(=O)CCOC(=O)C1=CC(c2ccc(CO)cc2)=CC(C2CC2)N(Cc2sc3ccccc3c2Cl)C=C1C(=O)OCCS(C)(=O)=O (stereo not drawn)
Second: CCCCNC(=O)c1ccc(C#CC(C)(C)C)c(OC(C)=O)c1
The z-score of the first is higher: 2.04 for the first, -0.895 for the second.
